NadD inh: blocks S. aureus nicotinate mononucleotide adenylyltransferase | purified NadD enzyme, colorimetric absorbance read-out | inhibition, % at 20 µM | actives 0.78% (n = 360,000); in the data active = inhibition above about 26%
FAS TE block: inhibitors of human fatty acid synthase thioesterase domain. recombinant FAS-TE, OMFH fluorogenic substrate, fluorescence endpoint. inhibition, % at 15 µM. actives 0.67% (n = 360,000). AID 602261;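 active = compounds whose normalised, plate-corrected inhibition of enzyme fluorescence in the single-dose primary screen is 50% or more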;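 note: 0% = DMSO with enzyme and 100% = substrate without enzyme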
rCAG RNA binder: binds r(CAG) RNA repeats; r(CAG) RNA repeat, TO-PRO-1 dye displacement fluorescence; inhibition, % at 3 µM; actives 1.3% (n = 370,000); AID 651821;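 active = inhibition above the plate cutoff, the mean of all test compounds on that plate plus 3 SD, cut at about 35% in these data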;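 note: 0% = DMSO alone and 100% = 100 µM mitoxantrone as full dye displacement; higher means more dye released from RNA so lower well fluorescence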
GRIN3A LBD mod: NR3A (human) ligand-binding domain modulation | NR3A LBD differential scanning fluorimetry, Tm shift; 0% = protein alone, 100% = glycine-bound protein | Tm shift relative to glycine control, % at 25 µM | actives 2.5% (n = 340,000) | AID 1259313;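 active = melting temperature shift of at least 10% of the positive control shift, at one fixed dose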
NadD conf: NadD (S. aureus) inhibition, single concentration confirmation; shares compounds with NadD inh; purified S. aureus NadD, colorimetric enzyme assay; AID 624309; actives 13% (n = 2,000); inhibition, % at 20 µM; in the data active = inhibition mostly above about 42%, no sharp cut-off; inactive = mostly below about 42%
rCAG binder conf: r(CAG) RNA repeat binding, confirmation; shares compounds with rCAG RNA binder; TO-PRO-1 dye displacement fluorescence; inhibition, % at 3 µM; actives 70% (n = 4,300); AID 652065;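 active = inhibition above a per-plate cutoff, the mean inhibition of sample wells plus 3 SD, cut at about 35% in these data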;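 note: loss of TO-PRO-1 fluorescence as compound displaces dye from 1x1 AA loop RNA; 0% = DMSO only wells and 100% = 100 µM mitoxantrone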
dCAG dye counter: disrupts DNA CAG TO-PRO-1 complex, flagging rCAG hits | shares compounds with rCAG RNA binder | d(CAG) DNA oligo TO-PRO-1 dye displacement, fluorescence | inhibition, % at 3 µM | actives 94% (n = 4,300) | AID 652068;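 active = inhibition above its plate's cutoff, the mean test-well inhibition plus 3 SD, cut at about 4.8% in these data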;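 note: 0% = DNA dye mix with DMSO and 100% = 100 µM mitoxantrone; hits displace the dye from DNA and so lower well fluorescence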
dCAG dye DR: counter-screen for rCAG binders: inhibitors of DNA CAG TO-PRO-1 complex | actives 20% (n = 250) | shares compounds with rCAG RNA binder | DNA CAG/GTC duplex TO-PRO-1 dye displacement fluorescence | IC50, µM; in the data active = IC50 below about 10 µM
* hit, by the source's call; i = inactive; nt = not tested or not shown. Shown are actives, neighbours in structure and some others; about 4.3% of the full set was active somewhere.

SMILES	NadD inh	FAS TE block	rCAG RNA binder	GRIN3A LBD mod	NadD conf	rCAG binder conf	dCAG dye counter	others
Cc1ccc2sc(NNC(=O)c3cc(=O)c4ccccc4o3)nc2c1C	64*	11	75*	-1	70*	86*	45*
COc1ccccc1CNC(=O)COC(=O)c1cc(-c2ccco2)nc2ccccc12	46*	3	41*	nt	39	31	17*
CCOc1ccc(NC(=O)CSc2nnc(-c3n[nH]c4c3CCC4)n2N)cc1	nt	nt	0	nt	nt	nt	nt
CCOc1ccccc1C=C1SC(=S)N(CC)C1=O	4	20	2	-6	nt	nt	nt
CC(COc1ccc(S(C)(=O)=O)cc1)CN1CCC(C(O)(c2ccccc2)c2ccccc2)CC1 (configuration not stated)	nt	nt	1	nt	nt	nt	nt
Cc1ccc(-c2cc(C(=O)Nc3ccc(S(=O)(=O)Nc4cc(C)on4)cc3)c3ccccc3n2)c(C)c1	43*	8	79*	-2	65*	82*	53*
Cc1cc(C)c2nc(NNC(=O)c3ccc(S(=O)(=O)N4CC(C)CC(C)C4)cc3)sc2c1 (configuration not stated)	34*	16	43*	5	24	49*	24*
CC(C)C[C@H]1CN([C@@H](Cc2ccccc2)CN2CCC[C@H]2CN2C(=O)C(=O)NC[C@@H]2Cc2ccccc2)C(=O)C(=O)N1CC1CCCCCC1	nt	nt	3	nt	nt	nt	nt
Cc1nn(CCc2nn[nH]n2)c2nc(-c3ccc(Br)cc3)cc(C(F)(F)F)c12	28*	8	44*	-21	42	71*	25*	dCAG dye DR=i
O=C(c1cccs1)c1ccccc1Cc1cccs1	-4	30	2	4	nt	nt	nt
O=C(C1CCCN1S(=O)(=O)c1ccc(Br)s1)N1CCN(c2ccccc2)CC1 (configuration not stated)	nt	nt	3	nt	nt	nt	nt
C=C(C)COc1ccc(-c2ncncc2-c2ccc(Br)cc2)c(O)c1	3	42	12	0	nt	nt	nt
C[C@@H]1/C=C/CC(=O)N[C@H](c2ccccc2)[C@H](C)/C=C/CC(=O)N[C@@H]1c1ccccc1	nt	nt	2	nt	nt	nt	nt
COc1ccc(C)cc1Nc1nc(-c2c[nH]c3ccccc23)cs1	39*	8	37*	-7	36	20	12*
O=c1[nH]c(-c2ccc(Cl)cc2)cs1	-9	-3	21	-1	nt	nt	nt
COc1cc(C#Cc2c(-c3cncn3C)n(C)c3ccc(-c4cnc(OC)nc4)cc23)cc(OC)c1	30*	23	74*	-9	14	15	10*
C=CCCC1CN(CC=C)S(=O)(=O)c2c(F)cccc2O1 (configuration not stated)	nt	nt	1	nt	nt	nt	nt
Cc1ccc(NC(=O)CC(=O)c2ccc([N+](=O)[O-])cc2)cc1S(=O)(=O)Nc1cccc(Cl)c1	37*	40	50*	25*	35	64*	25*
COC(=O)C1CN(CCc2ccccc2)CCS(=O)(=O)N1Cc1ccc(Cl)cc1 (configuration not stated)	nt	nt	4	nt	nt	nt	nt
O=C(c1ccccc1Cl)N1CCSCCS1(=O)=O	nt	nt	-1	nt	nt	nt	nt
O=C(COC(=O)c1cc(-c2ccco2)nc2ccccc12)NCc1ccc2c(c1)OCO2	43*	4	38*	-3	-4	15	8.0*
CCOC(=O)c1ccc(-n2c(O)c(/C=N/NC(=O)C3COc4ccccc4O3)c3ccccc3c2=O)cc1 (configuration not stated)	31*	11	75*	-2	41	79*	42*
COc1ccc(/C=N/NC(=O)c2nn(-c3ccc(C)c(C)c3)c(=O)c3ccccc23)cc1	21	26	2	-1	nt	nt	nt

Screens from PubChem BioAssay.
